# Experimental data: PubChem BioAssay AID1159580 (chemical genetic matrix, 2015)
# Screen size: about 5,500 compounds; about 2,000 (36%) were called active. About 18% were inconclusive and are not listed. Some of the results follow. Unmarked numbers belong to inactive results. Cut-off read from the data, not from the text of the source: active = normalized growth mostly below about 0.91 (no sharp cut-off); inconclusive = no clear call, values can overlap the other calls; inactive = mostly above about 0.92.
# Assay: chemical genetic growth profiling, strain panel (AID 1159580);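 note: tested at 20 µM; growth read once vehicle control cultures reached saturation at 30 °C; 1 = growth at the plate median or of vehicle wells; lower values mean less growth of the strain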
# Settings: growth OD
smiles,measurement,setting,value
CN(Cc1cc(Br)cc(Br)c1N)C1CCCCC1,normalized growth,"S. cerevisiae deletion strains, locus YKL009W, strain mrt4, active compounds read low",1.01
same,normalized growth,"S. cerevisiae deletion strains, locus YKL068W, active compounds read low",1.01
same,normalized growth,"S. cerevisiae deletion strains, locus YKL085W, strain MDH1 (second series), active compounds read low",1.01
same,normalized growth,"S. cerevisiae deletion strains, locus YKL085W, strain MDH1, active compounds read low",1.01
same,normalized growth,"S. cerevisiae deletion strains, locus YKL160W, strain elf1, active compounds read low",1
same,normalized growth,"S. cerevisiae deletion strains, locus YKL190W, strain CNB1, active compounds read low",1.02
same,normalized growth,"S. cerevisiae deletion strains, locus YKR001C, strain vps1, active compounds read low",0.994
same,normalized growth,"S. cerevisiae deletion strains, locus YKR026C, strain gcn3, active compounds read low",1.04
same,normalized growth,"S. cerevisiae deletion strains, locus YKR091W, strain srl3, active compounds read low",1.03
same,normalized growth,"S. cerevisiae deletion strains, locus YLL001W, strain dnm1, active compounds read low",1.03
same,normalized growth,"S. cerevisiae deletion strains, locus YLL026W, active compounds read low",1.03
same,normalized growth,"S. cerevisiae deletion strains, locus YLL041C, strain sdh2, active compounds read low",1.05
same,normalized growth,"S. cerevisiae deletion strains, locus YLR027C, strain aat2, active compounds read low",1.01
same,normalized growth,"S. cerevisiae deletion strains, locus YLR039C, strain RIC1, active compounds read low",1.08
same,normalized growth,"S. cerevisiae deletion strains, locus YLR058C, strain SHM2, active compounds read low",1.01
same,normalized growth,"S. cerevisiae deletion strains, locus YLR102C, strain apc9, active compounds read low",1.02
same,normalized growth,"S. cerevisiae deletion strains, locus YLR113W, strain HOG1, active compounds read low",0.947
same,normalized growth,"S. cerevisiae deletion strains, locus YLR221C, strain rsa3, active compounds read low",0.997
same,normalized growth,"S. cerevisiae deletion strains, locus YLR258W, strain gsy2, active compounds read low",1.03
same,normalized growth,"S. cerevisiae deletion strains, locus YLR262C, strain YPT6 (second series), active compounds read low",0.982
same,normalized growth,"S. cerevisiae deletion strains, locus YLR262C, strain YPT6, active compounds read low",1.08
same,normalized growth,"S. cerevisiae deletion strains, locus YLR268W, strain sec22, active compounds read low",1.01
same,normalized growth,"S. cerevisiae deletion strains, locus YLR320W, strain mms22, active compounds read low",0.984
same,normalized growth,"S. cerevisiae deletion strains, locus YLR330W, strain CHS5, active compounds read low",1.02
same,normalized growth,"S. cerevisiae deletion strains, locus YLR342W, strain FKS1 (second series), active compounds read low",1
same,normalized growth,"S. cerevisiae deletion strains, locus YLR342W, strain FKS1, active compounds read low",1.02
same,normalized growth,"S. cerevisiae deletion strains, locus YLR357W, strain rsc2, active compounds read low",1.06
same,normalized growth,"S. cerevisiae deletion strains, locus YLR370C, strain arc18, active compounds read low",1.04
same,normalized growth,"S. cerevisiae deletion strains, locus YLR371W, strain rom2, active compounds read low",1.02
same,normalized growth,"S. cerevisiae deletion strains, locus YLR384C, strain iki3, active compounds read low",1.04
same,normalized growth,"S. cerevisiae deletion strains, locus YLR418C, strain cdc73, active compounds read low",1.02
same,normalized growth,"S. cerevisiae deletion strains, locus YML016C, strain PPZ1, active compounds read low",1.01
same,normalized growth,"S. cerevisiae deletion strains, locus YML032C, strain rad52, active compounds read low",0.986
same,normalized growth,"S. cerevisiae deletion strains, locus YML120C, strain ndi1, active compounds read low",1.04
same,normalized growth,"S. cerevisiae deletion strains, locus YML124C, strain tub3, active compounds read low",1.03
same,normalized growth,"S. cerevisiae deletion strains, locus YMR058W, strain fet3, active compounds read low",0.995
same,normalized growth,"S. cerevisiae deletion strains, locus YMR078C, strain ctf18, active compounds read low",1.04
same,normalized growth,"S. cerevisiae deletion strains, locus YMR125W, strain sto1, active compounds read low",1.06
same,normalized growth,"S. cerevisiae deletion strains, locus YMR129W, active compounds read low",1.04
same,normalized growth,"S. cerevisiae deletion strains, locus YMR205C, strain PFK2, active compounds read low",1.04
same,normalized growth,"S. cerevisiae deletion strains, locus YMR223W, strain ubp8, active compounds read low",1
same,normalized growth,"S. cerevisiae deletion strains, locus YMR231W, strain pep5, active compounds read low",1.04
same,normalized growth,"S. cerevisiae deletion strains, locus YMR307W, strain GAS1, active compounds read low",1.17
same,normalized growth,"S. cerevisiae deletion strains, locus YNL067W, strain RPL9B, active compounds read low",0.966
same,normalized growth,"S. cerevisiae deletion strains, locus YNL071W, strain lat1, active compounds read low",1.04
same,normalized growth,"S. cerevisiae deletion strains, locus YNL183C, strain NPR1, active compounds read low",0.838
same,normalized growth,"S. cerevisiae deletion strains, locus YNL209W, strain ssb2, active compounds read low",1.03
same,normalized growth,"S. cerevisiae deletion strains, locus YNL233W, strain BNI4, active compounds read low",1.01
same,normalized growth,"S. cerevisiae deletion strains, locus YNL248C, strain rpa49, active compounds read low",1.04
same,normalized growth,"S. cerevisiae deletion strains, locus YNL250W, strain rad50, active compounds read low",1.05
same,normalized growth,"S. cerevisiae deletion strains, locus YNL271C, strain bni1, active compounds read low",1.02
same,normalized growth,"S. cerevisiae deletion strains, locus YNL298W, strain CLA4, active compounds read low",1.03
same,normalized growth,"S. cerevisiae deletion strains, locus YNL307C, strain MCK1, active compounds read low",1.01
same,normalized growth,"S. cerevisiae deletion strains, locus YNL322C, strain KRE1 (second series), active compounds read low",1.06
same,normalized growth,"S. cerevisiae deletion strains, locus YNL322C, strain KRE1, active compounds read low",1.02
same,normalized growth,"S. cerevisiae deletion strains, locus YNR049C, strain mso1, active compounds read low",1.02
same,normalized growth,"S. cerevisiae deletion strains, locus YNR052C, strain pop2, active compounds read low",1.01
same,normalized growth,"S. cerevisiae deletion strains, locus YOL006C, strain TOP1, active compounds read low",0.804
same,normalized growth,"S. cerevisiae deletion strains, locus YOL012C, strain htz1",2.06
same,normalized growth,"S. cerevisiae deletion strains, locus YOL147C, strain pex11, active compounds read low",1.03
same,normalized growth,"S. cerevisiae deletion strains, locus YOR001W, strain rrp6, active compounds read low",1.01
same,normalized growth,"S. cerevisiae deletion strains, locus YOR061W, strain CKA2, active compounds read low",1.01
same,normalized growth,"S. cerevisiae deletion strains, locus YOR069W, strain VPS5, active compounds read low",1.02
same,normalized growth,"S. cerevisiae deletion strains, locus YOR070C, strain gyp1, active compounds read low",1.03
same,normalized growth,"S. cerevisiae deletion strains, locus YOR080W, strain dia2, active compounds read low",1.07
same,normalized growth,"S. cerevisiae deletion strains, locus YOR083W, strain WHI5, active compounds read low",0.988
same,normalized growth,"S. cerevisiae deletion strains, locus YOR106W, strain vam3, active compounds read low",1.01
same,normalized growth,"S. cerevisiae deletion strains, locus YOR136W, strain idh2, active compounds read low",1.01
same,normalized growth,"S. cerevisiae deletion strains, locus YOR144C, strain elg1, active compounds read low",1.02
same,normalized growth,"S. cerevisiae deletion strains, locus YOR184W, strain ser1, active compounds read low",0.935
same,normalized growth,"S. cerevisiae deletion strains, locus YOR231W, strain MKK1, active compounds read low",0.841 (active)
same,normalized growth,"S. cerevisiae deletion strains, locus YOR265W, strain rbl2, active compounds read low",1.05
same,normalized growth,"S. cerevisiae deletion strains, locus YOR270C, strain vph1, active compounds read low",0.811
same,normalized growth,"S. cerevisiae deletion strains, locus YOR290C, strain snf2, active compounds read low",1
same,normalized growth,"S. cerevisiae deletion strains, locus YOR316C, strain cot1, active compounds read low",1.02
same,normalized growth,"S. cerevisiae deletion strains, locus YPL051W, strain arl3, active compounds read low",0.983
same,normalized growth,"S. cerevisiae deletion strains, locus YPL078C, strain atp4, active compounds read low",1.01
same,normalized growth,"S. cerevisiae deletion strains, locus YPL106C, strain sse1, active compounds read low",1
same,normalized growth,"S. cerevisiae deletion strains, locus YPL240C, strain hsp82, active compounds read low",1.02
same,normalized growth,"S. cerevisiae deletion strains, locus YPL241C, strain CIN2, active compounds read low",1.01
same,normalized growth,"S. cerevisiae deletion strains, locus YPL256C, strain CLN2, active compounds read low",0.944
same,normalized growth,"S. cerevisiae deletion strains, locus YPR119W, strain clb2, active compounds read low",1.01
same,normalized growth,"S. cerevisiae deletion strains, locus YPR141C, strain kar3, active compounds read low",1.02
same,normalized growth,"S. cerevisiae deletion strains, locus YPR163C, strain tif3, active compounds read low",1.03
same,normalized growth,"S. cerevisiae deletion strains, locus YPR167C, strain met16, active compounds read low",1.01
same,normalized growth,"S. cerevisiae deletion strains, strain wtn01, active compounds read low",0.995
same,normalized growth,"S. cerevisiae strains, strain wild type, active compounds read low",1.01
